Assay [1] is described as follows: qHTS assay to identify small molecule antagonists of the glucocorticoid receptor (GR) signaling pathway - cell viability counter screen (AID 720693). Also: nearly all actives have a fitted effect of over 55% in size. Background: In qHTS, concentration-response curves come from the screen itself.
A short description of assay [2]: qHTS assay for identifying genotoxic compounds that show differential cytotoxicity against isogenic chicken DT40 cell lines with known DNA damage response pathways - wild type cell line (AID 743012). Also: nearly all actives have a fitted effect of over 60% in size. Also: potency is read from the fitted curve at half-maximal effect. The essentials:
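Endpoint: CellTiter-Glo luminescence, 30 min RT. Cells: wild type DT40, 300/well. Exposure: compounds in DMSO, 40 h, 37 C/5% CO2, after ~0.5 h pre-incubation.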

A short description of assay [3]: qHTS assay for identifying genotoxic compounds that show differential cytotoxicity against isogenic chicken DT40 cell lines with known DNA damage response pathways - Rev3 mutant cell line (AID 743014). Also: nearly all actives have a fitted effect of over 55% in size. Also: potency is read from the fitted curve at half-maximal effect.
A short description of assay [4]: qHTS assay for identifying genotoxic compounds that show differential cytotoxicity against isogenic chicken DT40 cell lines with known DNA damage response pathways - Rad54/Ku70 mutant cell line (AID 743015). Also: nearly all actives have a fitted effect of over 60% in size. Also: potency is read from the fitted curve at half-maximal effect.
Assay [5] can be described thus: qHTS assay to identify small molecule antagonists of the androgen receptor (AR) signaling pathway using the MDA cell line - cell viability counter screen (AID 743041; also: nearly all actives have a fitted effect of over 45% in size). The procedure, abridged: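 Viability read by CellTiter-Fluor fluorescence in the same wells as the antagonist screen, added after 15.5 h of a 16 h, 37C exposure. Human breast carcinoma MDA-kb2 AR-luc cells, compounds co-dosed with agonist R1881.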

A short description of assay [6]: qHTS assay to identify small molecule antagonists of the androgen receptor (AR) signaling pathway - cell viability counter screen (AID 743033; also: nearly all actives have a fitted effect of over 45% in size).
The target of assay [7] is Androgen receptor (Homo sapiens) (UniProt P10275). The experiment in a line: qHTS assay to identify small molecule antagonists of the androgen receptor (AR) signaling pathway (AID 743035; active = well fitted inhibition curve with a large enough effect in the signal ratio in the repeat runs, not every such curve was filed as active; the % refers to the signal ratio). The procedure, abridged: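 R1881 agonist challenge of a HEK293 UAS-beta-lactamase AR reporter line in the presence of compound (16 h, 37C); signal taken as FRET fluorescence after 2 h with LiveBLAzer B/G substrate at room temperature.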
Androgen receptor (Homo sapiens), sequence (P10275 whole entry, looked up): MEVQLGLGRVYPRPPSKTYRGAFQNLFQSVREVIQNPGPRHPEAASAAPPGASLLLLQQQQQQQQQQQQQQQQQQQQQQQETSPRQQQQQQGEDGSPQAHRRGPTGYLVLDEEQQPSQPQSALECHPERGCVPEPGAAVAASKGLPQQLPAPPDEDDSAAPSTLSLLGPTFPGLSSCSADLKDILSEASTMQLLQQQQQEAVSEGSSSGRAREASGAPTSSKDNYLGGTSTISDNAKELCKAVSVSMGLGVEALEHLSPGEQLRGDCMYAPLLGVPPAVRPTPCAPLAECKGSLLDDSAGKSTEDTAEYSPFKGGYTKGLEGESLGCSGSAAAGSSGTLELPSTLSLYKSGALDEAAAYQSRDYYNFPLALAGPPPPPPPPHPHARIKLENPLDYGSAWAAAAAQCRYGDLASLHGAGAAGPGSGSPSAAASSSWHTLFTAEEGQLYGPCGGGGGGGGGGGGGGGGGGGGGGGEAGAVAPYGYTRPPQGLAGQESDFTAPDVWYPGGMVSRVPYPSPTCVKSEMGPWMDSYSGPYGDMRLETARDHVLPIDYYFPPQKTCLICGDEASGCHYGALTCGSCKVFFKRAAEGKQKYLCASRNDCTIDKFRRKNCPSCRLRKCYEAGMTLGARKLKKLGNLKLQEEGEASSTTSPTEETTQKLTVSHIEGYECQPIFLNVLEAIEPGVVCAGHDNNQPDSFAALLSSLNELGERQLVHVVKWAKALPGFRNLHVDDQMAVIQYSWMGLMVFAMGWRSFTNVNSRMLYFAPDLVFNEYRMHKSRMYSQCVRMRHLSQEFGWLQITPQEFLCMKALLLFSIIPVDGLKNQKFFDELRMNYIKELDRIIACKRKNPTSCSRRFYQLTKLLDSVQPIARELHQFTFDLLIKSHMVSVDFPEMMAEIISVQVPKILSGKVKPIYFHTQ

Assay [8] has the same target. Nature of the assay: qHTS assay to identify small molecule agonists of the androgen receptor (AR) signaling pathway (AID 743036; active = well fitted activation curve with a large enough effect in the signal ratio in the repeat runs, with a control signal flat, not every such curve was filed as active; the % refers to the signal ratio). The essentials:
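Reporter line: GeneBLAzer AR-UAS-bla-GripTite (HEK293). Steps: plate cells, 4 h rest, add compounds, 16 h at 37C, add LiveBLAzer B/G substrate, 2 h at RT, read fluorescence.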

Assay [9] shares this target. The experiment in a line: qHTS assay to identify small molecule agonists of the androgen receptor (AR) signaling pathway using the MDA cell line (AID 743040; also: nearly all actives have a fitted effect of over 20% in size). The procedure, abridged:
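Luciferase agonist assay: 16 h compound exposure at 37C without CO2 in MDA-kb2 AR-luc cells, whose MMTV promoter responds to both AR and GR. Luminescence measured after 30 min room-temperature incubation with ONE-Glo.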

Assay [10] has the same target. The experiment in a line: qHTS assay to identify small molecule antagonists of the androgen receptor (AR) signaling pathway using the MDA cell line (AID 743042; also: nearly all actives have a fitted effect of over 55% in size). The procedure, abridged: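 Antagonist mode: compounds plus R1881 agonist added to MDA-kb2 AR-luc cells, incubated 16 h at 37C. Luciferase reporter luminescence quantified, with multiplexed CellTiter-Fluor readout for cell viability.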

Results filed as inconclusive are left out. Calls of active or inactive are those of the source. Unless noted, calls follow the shape of the dose curve; as a rule, active = well fitted curve in the direction sought with a large enough effect in the repeat runs; inconclusive = weak or mixed curves; inactive = no such curve, though single readings can be large; an effect the other way counts as inactive or inconclusive.

Turning to `C#CC(C)(O)CC(C)C` (centres undefined), the outcome in [1] was inactive. Also, the Potency entry in assay [2], in [3], in assay [4] and in [5] was “inactive” each time.
With `CC(C)[C@H](N)C(=O)OCCOCn1cnc2c(=O)[nH]c(N)nc21`, the compound was classed as inactive in assay [1]. Besides, the Potency was 11.9 µM (active) in [2], 23.7 µM (active) in [3] and 26.6 µM (active) in [4]. For the same compound, the Potency entry in assay [5] is “inactive”.
For the compound `Nc1cc(N)cc(C(=O)O)c1`, the outcome in [1] was inactive. Also, the Potency entry in assay [2], in [3], in assay [4] and in assay [5] was “inactive” throughout.
For the compound `CC(C)=CCC/C(C)=C/C(=O)O`, the call in [1] and in assay [6] was inactive. The Potency entry in [2], in assay [3] and in [5] was “inactive” each time.
On to `CCCCCCCCCCC1CO1` (centres undefined), for which the compound was called inactive in assay [1] and in assay [6]. The Potency in assay [2] is 61.1 µM (active); in assay [3], 68.6 µM (active). Moreover, the Potency entry in [5] is “inactive”.
For the compound `C=CCn1c(=O)n([C@@H]2O[C@H](CO)[C@@H](O)[C@H]2O)c2nc(N)[nH]c(=O)c21`, the call in assay [1], in [6], in assay [8] and in assay [10] was inactive. In addition, the Potency entry in [2], in assay [3], in [7], in assay [9] and in [5] was “inactive” throughout.
As to `Oc1cc(O)c2c(c1)O[C@H](c1ccc(O)c(O)c1)[C@H](O)C2`, the result in assay [1] was inactive. The Potency entry in assay [2], in assay [3], in assay [4] and in assay [5] was “inactive” throughout.
With `CC(C)CCCCCCN`, the compound was called inactive in assay [1], in assay [8] and in assay [10]. For the same compound, the Potency entry in assay [2], in assay [3], in assay [4], in assay [9] and in assay [5] was “inactive” each time.
`CC(C)COC(=O)c1ccccc1O`: the call in [1] was inactive. Also, the Potency result in assay [2], in assay [4] and in assay [5] was “inactive” throughout. In addition, in assay [3], the Potency is 24.3 µM (active).
Turning to `CC(C)(O)C(=O)c1ccc(OCCO)cc1`, the compound was classed as inactive in assay [1] and in [6]. Besides, the Potency entry in assay [2], in [3] and in assay [5] was “inactive” each time.
Turning to `Cn1cnc2c(=O)[nH]c(N)nc21`, the call in assay [1] was inactive. Also, the Potency entry in [2], in assay [3] and in assay [5] was “inactive” each time. Further, the Potency in [4] was 61.3 µM (active).
On to `CC1(C)SC(C)(C)SC(C)(C)S1`, for which the outcome in assay [1], in [6], in assay [8] and in [10] was inactive. For the same compound, the Potency entry in assay [2], in assay [3], in assay [7], in assay [9] and in assay [5] was “inactive” each time.
On to `CN1[C@@H]2CC[C@H]1CC(NC(=O)n1c(=O)[nH]c3ccccc31)C2` (some centres undefined), for which the compound was classed as inactive in [1], in assay [6], in [8] and in assay [10]. Moreover, the Potency result in assay [2], in assay [3], in assay [7], in [9] and in assay [5] was “inactive” each time.
`NCC[C@H](O)C(=O)N[C@@H]1C[C@H](N)[C@@H](O[C@H]2O[C@H](CN)[C@@H](O)[C@H](O)[C@H]2O)[C@H](O)[C@H]1O[C@H]1O[C@H](CO)[C@@H](O)[C@H](N)[C@H]1O`: the compound was classed as inactive in assay [1], in [8] and in [10]. The Potency result in assay [2], in [3], in [4], in assay [7], in assay [9] and in [5] was “inactive” in each case.
With `COc1cc(O)cc(O)c1`, in assay [1], the compound was classed as inactive. The Potency entry in assay [2], in [3], in assay [4] and in assay [5] was “inactive” in each case.
In the case of `CCN(CC)S(=O)(=O)c1ccc(C(=O)O)cc1`, in [1], the outcome was inactive. In addition, the Potency result in assay [2], in assay [3], in [4] and in assay [5] was “inactive” in each case.
As to `CCC(=O)Nc1cccc(N)c1`, the compound was classed as inactive in [1] and in assay [6]. Moreover, the Potency entry in assay [2], in assay [3] and in [5] was “inactive” each time.
As to `O=S(=O)(c1cccc2cnccc12)N1CCCNCC1`, the outcome in assay [1] and in assay [6] was inactive. Also, the Potency entry in assay [2], in assay [3] and in assay [5] was “inactive” in each case.
`CCCCCCCCCCCCCCCCCCOCC(O)CO` (centres undefined): the result in [1] was inactive. For the same compound, the Potency entry in assay [2], in assay [3], in assay [4] and in [5] was “inactive” in each case.
In the case of `COc1cc(C)cc(O)c1`, in assay [1], the outcome was inactive. Further, the Potency result in assay [2], in assay [3], in assay [4] and in assay [5] was “inactive” in each case.
On to `CCCCCOC(=O)Nc1nc(=O)n([C@@H]2O[C@H](C)[C@@H](O)[C@H]2O)cc1F`, for which the outcome in assay [1] and in assay [6] was inactive. Further, the Potency result in assay [2], in [3] and in assay [5] was “inactive” in each case.
As for `O=C(O)c1ccccc1S`, the outcome in assay [1] and in assay [6] was inactive. Also, the Potency entry in assay [2], in assay [3] and in assay [5] was “inactive” throughout.
On to `[O-][N+](=Nc1ccccc1)c1ccccc1`, for which the compound was classed as inactive in assay [1]. Moreover, the Potency result in assay [2], in assay [3] and in [5] was “inactive” throughout.
For `N#CC1(O)CCCCC1`, the call in assay [1] and in assay [6] was inactive. For the same compound, the Potency entry in assay [2], in assay [4] and in [5] was “inactive” each time.
Turning to `NCCN1CCNC1=O`, the result in [1] and in assay [6] was inactive. For the same compound, the Potency entry in assay [2], in assay [4] and in assay [5] was “inactive” in each case.
On to `O=C(O)C(O)[C@H](O)[C@@H](O)[C@H](O)[C@H](O)CO` (some centres undefined), for which the compound was classed as inactive in assay [1] and in assay [6]. Also, the Potency result in [2], in [4] and in assay [5] was “inactive” throughout.
On to `COC(=O)C1=C(C)NC(C)=C(C(=O)OCC(C)=O)C1c1ccccc1[N+](=O)[O-]` (centres undefined), for which, in assay [1], the compound was classed as inactive. Besides, the Potency in [2] is 5.96 µM (active); in assay [4], 10.6 µM (active).
Turning to `O=C1OC(=O)c2cc([N+](=O)[O-])ccc21`, the compound was classed as inactive in assay [1]. In addition, the Potency entry in [2], in assay [3] and in assay [5] was “inactive” in each case.
In the case of `Cc1cc(C)cc(OCC2CNC(=O)O2)c1` (centres undefined), the result in [1] and in assay [6] was inactive. Also, the Potency result in [2], in assay [4] and in assay [5] was “inactive” in each case.
On to `CN(C)N=Nc1ccccc1`, for which the result in [1] and in [6] was inactive. The Potency entry in [2], in assay [4] and in [5] was “inactive” in each case.
For the compound `COc1cccc(OC)c1`, the compound was classed as inactive in assay [1] and in assay [6]. For the same compound, the Potency result in assay [2], in assay [4] and in assay [5] was “inactive” throughout.
In the case of `CC(=O)O[C@H](CC(=O)[O-])C[N+](C)(C)C`, the call in [1] and in [6] was inactive. The Potency result in assay [2], in [3] and in assay [5] was “inactive” each time.
For `Cc1ccc(N)cc1[N+](=O)[O-]`, the compound was called inactive in assay [1], in assay [6], in assay [8] and in assay [10]. In addition, the Potency entry in [2], in assay [4], in [7], in assay [9] and in assay [5] was “inactive” throughout.

For the origin of these results see PubChem BioAssay (Tox21).
